# High-throughput results from PubChem.
# In the library only some 2.4% were active in any assay of this set; here they are far more common.
# D2 PAM-1: positive allosteric modulators of human D2 dopamine receptor; AID 485347; P14416; HEK293 T-REx D2, calcium flux, EC20 dopamine potentiation; 340,000 tested, 0.34% active; potentiation, % at 10 µM;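 active = potentiation over 3 SD above the plate norm, cut at about 30% in these data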; note: 0% is about no effect
# Target sequence (P14416 whole entry, looked up): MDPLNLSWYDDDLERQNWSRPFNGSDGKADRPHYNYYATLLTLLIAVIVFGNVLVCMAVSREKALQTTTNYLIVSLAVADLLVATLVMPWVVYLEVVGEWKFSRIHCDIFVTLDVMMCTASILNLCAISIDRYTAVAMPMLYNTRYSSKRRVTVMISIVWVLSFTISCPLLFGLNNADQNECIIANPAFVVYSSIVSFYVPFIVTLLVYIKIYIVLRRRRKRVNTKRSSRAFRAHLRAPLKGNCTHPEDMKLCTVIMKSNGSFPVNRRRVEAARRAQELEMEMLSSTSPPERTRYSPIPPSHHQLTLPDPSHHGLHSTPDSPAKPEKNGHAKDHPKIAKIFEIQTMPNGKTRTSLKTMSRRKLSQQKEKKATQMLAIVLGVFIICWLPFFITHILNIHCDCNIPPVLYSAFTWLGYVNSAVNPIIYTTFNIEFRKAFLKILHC
#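 Tetracycline-induced HEK293 T-REx cells force-coupled to calcium signalling expressed D2; compounds were pin-added after a 10 s baseline, read kinetically 180 s, then an EC20 dopamine challenge followed with a further 180 s calcium read.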
# D2 PAM-2: human D2 receptor positive allosteric modulation; P14416; DiscoveRx D2 beta-arrestin cells, luminescence, 90 min; 100% = 57 uM dopamine signal; potentiation, % (test concentration not listed); 360,000 tested, 0.23% active; in the data active = potentiation above about 50%; inconclusive = mostly about 30% to 49%
#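 PathHunter D2 cells, attached overnight at 37 deg C, received compound in DMSO plus dopamine at EC20 (50 nM final) for 90 min at 37 deg C. Beta-arrestin recruitment was read as luminescence after 1 h with detection reagent at ambient temperature.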
# D2 ag-1: agonists of human D2 dopamine receptor (beta-arrestin); 360,000 tested, 0.084% active; AID 624465; P14416; DiscoveRx PathHunter D2 beta-arrestin, luminescence, 90 min; 100% = 57 uM dopamine signal; activation, % (test concentration not listed); in the data active = activation above about 40%; inconclusive = between about 15% and that limit
#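 DiscoveRx PathHunter D2 beta-arrestin cells (2,100/well) attached overnight, then compound-stimulated 90 min at 37 C in HBSS/10 mM HEPES/0.1% Tween-20 buffer; beta-galactosidase complementation read by luminescence after 1 h at ambient temperature. Dopamine 57 uM final (EC100) as control.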
# D2 ag-2: activates the human D2 dopamine receptor. P14416. HEK293 T-REx D2 cells, calcium flux agonist mode. activation, % at 2 µM. 340,000 tested, 0.53% active;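 active = activation over 3 SD above normal in the single-dose calcium agonist read, cut at about 30% in these data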; note: 0% is about no effect
#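 Agonism scored from kinetic calcium signal (1 read/sec, 180 s) following compound pin transfer, after a 10 s baseline. Cells: HEK293 Trex line expressing inducible D2 receptor coupled to calcium, dye-loaded after overnight culture at 30 C.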
# D2 antagonist: D2 dopamine receptor (human) antagonism. AID 485344. P14416. 340,000 tested, 2% active. HEK293 TREx D2 cells, calcium flux, dopamine EC80. inhibition, % at 10 µM; in the data active = inhibition above about 30%; inactive = below that, where a call was filed; note: 0% is about no effect
#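 Tetracycline-induced HEK293 T-REx cells expressing D2 force-coupled to calcium signalling were dye-loaded, exposed to compound for 180 s, then challenged with an EC80 of dopamine; calcium flux was followed kinetically for a further 180 s.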
# An asterisk follows results filed as active; ? = inconclusive; . = no result given.
SMILES,D2 PAM-1,D2 PAM-2,D2 ag-1,D2 ag-2,D2 antagonist
Oc1cc2c(cc1CN1CCN(c3cccc(C(F)(F)F)c3)CC1)CCC2,-21.7,-38.3,-0.3,-1.0,56.4*
O=C(NC1CCN(Cc2ccc3ccccc3c2)CC1)c1ccccc1,-22.9,-34.0,-2.8,-1.7,50.9*
Cc1ccc(-c2nc3c4ccccc4[nH]c(=O)n3n2)cc1,5.2,.,.,0.5,.
Cc1ccc(CC(=O)NCc2cccnc2)cc1,4.1,.,.,0.9,67.4*
Cc1csc(=O)n1CCC(=O)OC(C)C(=O)Nc1ccc(N2CCOCC2)cc1 (stereo unspecified),-5.4,-1.0,7.0,-1.1,-4.3
COCCNC(=O)Cn1cc(/C=N/NC(=O)c2ccc(Oc3ccc(O)cc3)cc2)c2ccccc21,10.4,-1.1,5.3,-3.5,2.7
CC1(C)CCN2CCC(C)(C)c3c(O)ccc1c32,3.7,2.3,4.0,34.1*,-1.5
COc1ccccc1NC(=O)C(C)OC(=O)CCNS(=O)(=O)c1ccc(C)c(C)c1 (stereo unspecified),-14.4,-27.8,-4.9,-0.4,40.0*
O=C(/C=C/c1ccccc1Cl)Nc1ccccc1,-13.5,-2.8,3.5,-0.9,-6.7
COc1ccc(Br)cc1/C=C/C(=O)Nc1ccc(C)cc1,-20.4,-16.0,1.7,-0.1,73.6*
Oc1ccc(/C=N/Nc2ccc(Cl)nn2)c(O)c1O,-5.7,15.2,49.7*,1.1,5.5
Cc1cc(C)c(C)c(OCCCCN2CCCCC2)c1,-35.7,-26.1,6.4,0.5,55.3*
O=C(COC(=O)CCc1c[nH]c(=O)[nH]1)Nc1cccc(Cl)c1,2.9,-6.1,-2.6,2.1,35.0*
CC1=NN(Cc2ccccc2)C(=O)/C1=C\c1ccc(N(C)C)cc1,-5.8,0.5,-2.4,-1.2,-4.6
CC(=O)c1cccc(NC(=O)c2cc3nc(-c4ccc(Br)cc4)cc(C(F)(F)F)n3n2)c1,6.2,.,.,0.5,.
CCOC(=O)C(=NCCCN(C)C)NNc1cc(C(F)(F)F)ccc1Cl,-13.8,-6.2,-0.4,-0.7,35.2*
CC1CN(CCOc2ccccc2-c2ccccc2)CC(C)O1 (stereo unspecified),-17.5,-25.2,-6.0,0.0,71.1*
COc1c(C)cc(NS(=O)(=O)c2ccc3c(c2)OCCO3)cc1C,16.5,.,.,-0.3,.
COc1cccc(OC)c1OCCOCCN1CCN(C)CC1,-25.1,-22.7,0.1,2.1,68.4*
Cc1nc2scc(C)n2c(=O)c1S(=O)(=O)N1CCN(c2ccccc2)CC1,0.3,-0.3,1.2,-0.7,31.8*
C(=N\N1CCOCC1)/c1nc(-c2ccccc2)n2ccccc12,0.7,-2.0,2.2,1.0,43.4*
O=C(CSc1cc(Cl)ccc1Cl)NC1CC1,14.9,-6.2,-4.9,0.2,0.4
COc1ccc2nc(SC(C)C(=O)NC3CCCCC3)[nH]c2c1 (stereo unspecified),15.3,-2.6,-2.0,-0.9,-5.2
O=C(c1ccccc1)N1CCC(CC2CC(c3cccc(Br)c3)=NO2)(C(=O)NCC2CCCCC2)CC1 (stereo unspecified),8.7,-12.8,-0.5,0.6,30.7*
COc1cc([N+](=O)[O-])ccc1NC(=O)CCN1C(=O)C2C3CCC(C3)C2C1=O (stereo unspecified),.,-21.4,4.5,.,.
SMILES,D2 PAM-1,D2 PAM-2,D2 ag-1,D2 ag-2,D2 antagonist
Cc1[nH]nc2c1C(c1ccc(F)cc1)C1=C(CC(C)(C)CC1=O)N2 (stereo unspecified),30.4*,-13.2,-1.6,22.8,18.7
COCCCNC(=O)C1CCN(c2nnc(-n3cccc3CNc3ccc(C)cc3)s2)CC1,11.9,.,.,-0.6,.
Cc1cc(C)c(OCCCCNCc2ccccc2)c(Cl)c1,-13.8,-20.0,-1.7,-0.7,49.0*
CC1=C(C(=O)OCc2ccc(C)cc2)C(c2ccccc2C(F)(F)F)CC(=O)N1 (stereo unspecified),7.3,.,.,-0.2,.
CCc1ccc(CN(C)CC(=O)Nc2sccc2C#N)cc1,8.9,-12.8,-3.4,-0.4,63.9*
CC1CC(C)CN(CCCNC(=O)C2CCCN(c3ncnc4c3nc3n4CCCCC3)C2)C1 (stereo unspecified),-14.9,-18.0,1.5,-0.8,33.7*
